DT40 TDP1 CPT: DT40-hTDP1 cell growth loss with CPT; AID 686979; 420,000 compounds, 12% hits; Potency, µM (top dose mostly 46.2 µM), inactives show at the top dose activity change, negative = growth inhibition, usual class: inhibitors; chicken DT40 Tdp1-/-;hTDP1 cells + 20 nM CPT, ATP luminescence, 48 h; also: potency is read from the fitted curve at half-maximal effect; nearly all actives have a fitted effect of over 55% in size
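Chicken DT40 Tdp1-/- cells complemented with human TDP1, 400 cells/well, exposed to compounds plus 20 nM camptothecin for at least 48 h at 37 C; viability read as ATP content by CellTiter-Glo luminescence.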
DT40 TDP1 no CPT: qHTS for Inhibitors of human tyrosyl-DNA phosphodiesterase 1 (TDP1): qHTS in cells in absence of CPT; DT40 Tdp1-/- hTDP1 cells, no CPT, ATP luminescence, 48 h; Potency, µM (top dose mostly 46.2 µM), inactives show at the top dose activity change, negative = growth inhibition, most hits filed as inhibitors; 420,000 compounds, 15% hits; AID 686978, 2013; also: potency is read from the fitted curve at half-maximal effect; nearly all actives have a fitted effect of over 55% in size
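Stably hTDP1-transfected Tdp1-null chicken DT40 cells were treated with library compounds minus camptothecin and grown for at least 48 hr at 37 °C, after which cellular ATP was quantified by luminescence.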
HT1080 IDH1KD tx: toxicity to HT-1080 IDH1 knockdown cells (counter line) | HT-1080 IDH1 knockdown viability, ATP luminescence, 48 h | Potency, µM (top dose mostly 46.1 µM), for the others: top-dose activity, negative = toxicity, usual class: cytotoxic | 360,000 compounds, 2% hits | AID 686971;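 also: potency is read from the fitted curve at half-maximal effect; 0% = DMSO wells and -100% = cell-free medium wells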
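After a 2 h attachment period, IDH1KD HT-1080 cells took pin-transferred compound for 48 h at 37 °C; ATP-based luminescence after 10 min room-temperature reagent incubation reported viability.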
12-LOX inh: blocks human arachidonate 12S-lipoxygenase | purified 12hLO, xylenol orange hydroperoxide absorbance | P18054 | Potency, µM (highest dose often 108 µM), inactives show top-dose activity change, negative = inhibition, actives largely listed as inhibitors | 580,000 compounds, 1.1% hits; also: potency is read from the fitted curve at half-maximal effect
Target sequence (P18054 whole entry, looked up): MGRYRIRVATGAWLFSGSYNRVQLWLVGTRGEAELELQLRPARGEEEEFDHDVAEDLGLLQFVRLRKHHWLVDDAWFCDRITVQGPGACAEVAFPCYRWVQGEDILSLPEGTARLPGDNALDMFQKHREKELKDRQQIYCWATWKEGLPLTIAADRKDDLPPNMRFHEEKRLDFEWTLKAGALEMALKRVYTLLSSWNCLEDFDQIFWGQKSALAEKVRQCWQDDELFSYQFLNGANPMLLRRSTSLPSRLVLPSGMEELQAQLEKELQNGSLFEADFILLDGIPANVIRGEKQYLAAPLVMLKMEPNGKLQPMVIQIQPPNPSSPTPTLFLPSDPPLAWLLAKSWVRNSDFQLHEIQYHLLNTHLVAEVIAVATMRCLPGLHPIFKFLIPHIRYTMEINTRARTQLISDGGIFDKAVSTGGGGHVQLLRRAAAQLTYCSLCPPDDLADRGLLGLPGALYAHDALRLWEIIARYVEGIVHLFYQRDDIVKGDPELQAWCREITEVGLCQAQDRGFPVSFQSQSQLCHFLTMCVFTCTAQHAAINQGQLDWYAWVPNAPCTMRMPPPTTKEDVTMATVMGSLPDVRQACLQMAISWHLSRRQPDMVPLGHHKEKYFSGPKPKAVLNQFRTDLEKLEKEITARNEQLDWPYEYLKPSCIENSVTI
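Purified human 12hLO at 150 nM in 25 mM Hepes, 0.01% Triton X-100, pH 7.0, preincubated 15 min at room temperature with compound. Reaction started with 40 uM arachidonic acid, 30 min at room temperature. Hydroperoxide measured by Fe-xylenol orange, 573/405 nm absorbance ratio.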
HT1080-NT tox: kills 2HG-producing HT-1080-NT fibrosarcoma cells; 360,000 compounds, 1.6% hits; Potency, µM (top dose mostly 46.1 µM), for inactives: at the highest dose activity, negative = less viability, usual class: cytotoxic; HT-1080-NT fibrosarcoma viability, CellTiter-Glo ATP luminescence, 48 h;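 also: NT is the 2HG producing partner of a matched IDH1 knockdown line; potency is read from the fitted curve at half-maximal effect; 0% = DMSO-treated cells and -100% = media-only wells without cells; nearly all actives have a fitted effect of over 55% in size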
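HT-1080-NT; 750 cells/well; 5% FBS RPMI; 48 h compound, 37 degrees C; CellTiter-Glo luminescence; curve fitting and curve-class assignment.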
IL-1B inflam inh: inhibitors of inflammasome signaling (IL-1 beta secretion); THP-1 LPS/ATP IL-1B secretion, AlphaLISA, 16 h; active compounds read low; activity change, % at 57.5 µM; 360,000 compounds, 4.7% hits; AID 743279; in the data active = activity change below about -50%; inconclusive = mostly about -30% to -49%
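THP-1 cells pretreated 1 hr with compounds (up to 57.5 uM final), then stimulated with LPS (250 ng/mL final) plus ATP (1.25 mM final); secreted IL-1B measured by AlphaLISA after 16 hr, decreased signal indicating inhibition.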
An asterisk follows results filed as active; [ ] = dose if it differs, or a comment. Only a selection was taken, and hits are over-represented in it overall. Unless noted, calls follow the shape of the dose curve; as a rule, active = well fitted curve in the direction sought with a large enough effect; inconclusive = small, poorly fitted or top-dose-only effect, or another doubt; inactive = no such curve, though single readings can be large; an effect the other way counts as inactive or inconclusive. Unless noted, % is scaled to controls: 0 for no effect and ±100 for the full control effect.

For Cn1ccnc1C(NC(=O)c1cn(CCN)nn1)C1CC1 (stereo not drawn) the results were 12-LOX inh 71%.
`O=C(Nc1ccc2c(c1)OCCO2)c1cc2sccc2n1Cc1ccccc1` gave DT40 TDP1 CPT 18µM*, DT40 TDP1 no CPT inconclusive, HT1080 IDH1KD tx -13%, 12-LOX inh 0%, HT1080-NT tox -5% and IL-1B inflam inh inconclusive.
Screening NC(Cc1ccc(C(F)(F)F)cc1)c1csc(NC(=O)NCCc2ccccc2)n1 (stereo not drawn) returned DT40 TDP1 CPT 12µM*, DT40 TDP1 no CPT 13µM*, HT1080 IDH1KD tx 18µM*, 12-LOX inh inconclusive, HT1080-NT tox 23µM* and IL-1B inflam inh -101*.
For O=C(CN1CCCCC1)Nc1nc(-c2ccc(Cl)cc2)cs1 the results were DT40 TDP1 CPT inconclusive, DT40 TDP1 no CPT -2%, HT1080 IDH1KD tx 3%, 12-LOX inh 0%, HT1080-NT tox 13% and IL-1B inflam inh -82*.
For O=C(O)c1cccc(COc2cc(Cl)ccc2Cl)c1 the results were 12-LOX inh -24%.
`CC1(Oc2ccc(Cl)cc2)CCN(Cc2ccc(OC(F)(F)F)cc2)C1` (stereo not drawn) gave DT40 TDP1 CPT inconclusive, DT40 TDP1 no CPT -11%, HT1080 IDH1KD tx 29%, 12-LOX inh inconclusive, HT1080-NT tox 1% and IL-1B inflam inh -81*.
`O=C(NC1CC1)[C@@H]1CN(Cc2ccc(OC(F)(F)F)cc2)C[C@H]1CO` gave 12-LOX inh 10%.
Screening Cc1nn(C)c(C)c1NC(=O)C(C)OC(=O)c1ccc2c(c1)NC(=O)CS2 (stereo not drawn) returned 12-LOX inh 2%.
O=C(NCC(c1cccnc1)N1CCc2ccccc2C1)C(=O)Nc1ccccc1F (stereo not drawn) was read as DT40 TDP1 CPT 15µM*, DT40 TDP1 no CPT 21µM* and 12-LOX inh -2%.
For Cc1cn2c(=O)cc(COc3cccc(NC(=O)c4ccccc4Cl)c3)nc2s1 the results were DT40 TDP1 CPT inconclusive, DT40 TDP1 no CPT 13µM* and 12-LOX inh 0%.
Cc1cc(Cl)c(NC(=O)c2cccc(NC(=O)C(C)(C)C)c2)c2cccnc12 was read as 12-LOX inh -28%.
O=C(NC1CCCCC1)C1CN(C(=O)c2cccc(C(F)(F)F)c2)CC12CCOCC2 (stereo not drawn) was read as 12-LOX inh -5%.
Screening CC(C)(C)C(=O)NC(=S)NNC(=O)C(c1ccccc1)c1ccccc1 returned DT40 TDP1 CPT 4.6µM*, DT40 TDP1 no CPT 3.7µM*, HT1080 IDH1KD tx 12µM*, HT1080-NT tox 18µM* and IL-1B inflam inh 153.
`COc1ccc(/C=N/n2cnc3c([nH]c4ccc(F)cc43)c2=O)cc1CSc1ccccn1` gave DT40 TDP1 CPT 1.2µM*, DT40 TDP1 no CPT 7.3µM*, HT1080 IDH1KD tx 24%, 12-LOX inh inconclusive, HT1080-NT tox 28% and IL-1B inflam inh 3.
Screening O=C(Nc1ccsc1C(=O)NC1CCCCC1)c1ccccc1 returned DT40 TDP1 CPT inconclusive, DT40 TDP1 no CPT 21µM*, HT1080 IDH1KD tx -21%, 12-LOX inh -19%, HT1080-NT tox -22% and IL-1B inflam inh 0.
For Cc1cccc(CN2C(=O)N/C(=C/c3ccc(C)s3)C2=O)c1 the results were DT40 TDP1 CPT 21µM*, DT40 TDP1 no CPT 16µM*, HT1080 IDH1KD tx inconclusive, 12-LOX inh 74%, HT1080-NT tox -27% and IL-1B inflam inh 0.
Screening COc1cccc(CNC2CCCC2)c1OCc1ccccc1F returned 12-LOX inh -16%.
`Cc1nc2ccc(Cl)cn2c1C(=O)N1CCC2(CCCN(C)C2=O)C1` (stereo not drawn) gave 12-LOX inh 21%.
Screening O=C1CCN(C(=O)c2cccnc2)CCCC(C(=O)NCCCc2ccccc2)CCN1 (stereo not drawn) returned 12-LOX inh 41%.
`COc1cc2cc(CN(CCc3ccccc3C)C(=S)NCCCN(C)C)c(=O)[nH]c2cc1OC` gave DT40 TDP1 CPT inconclusive, DT40 TDP1 no CPT 16µM*, HT1080 IDH1KD tx -28%, 12-LOX inh 1%, HT1080-NT tox -17% and IL-1B inflam inh 0.
`CC(C)=CCC/C(C)=C/CC/C(C)=C/CC[C@]1(C)CCc2c(C)c(O)c(C)c(C)c2O1` gave 12-LOX inh -4%[12.5 µM].
`Cc1csc(NC(=O)CSc2nc3ccccc3[nH]2)n1` gave 12-LOX inh 1%.
`CC(=O)NCCC(Cc1ccccc1)c1ccco1` (stereo not drawn) gave DT40 TDP1 CPT -9%, DT40 TDP1 no CPT -6%, HT1080 IDH1KD tx 7%, 12-LOX inh inconclusive, HT1080-NT tox 15% and IL-1B inflam inh -1.
c1ccc(Cn2nnc3c(N4CCc5ccccc54)ncnc32)cc1 was read as DT40 TDP1 CPT -8%, DT40 TDP1 no CPT 0%, HT1080 IDH1KD tx 7%, 12-LOX inh -11%, HT1080-NT tox 11% and IL-1B inflam inh 39.
For Cc1ccccc1CCNC(=O)c1ccc(NC(=O)N2CC(C)Sc3ccccc32)cc1 (stereo not drawn) the results were DT40 TDP1 CPT 18µM*, DT40 TDP1 no CPT 7.3µM* and 12-LOX inh 3%.
O=C(/C=C\c1ccc(-c2cccc([N+](=O)[O-])c2)o1)N1CCOCC1 was read as DT40 TDP1 CPT inconclusive, DT40 TDP1 no CPT 23µM*, HT1080 IDH1KD tx -11%, 12-LOX inh -11%, HT1080-NT tox -1% and IL-1B inflam inh -24.
For COc1ccccc1/C=C1\SC(=S)N(NS(=O)(=O)c2ccc(C)cc2)C1=O the results were DT40 TDP1 CPT -4%, DT40 TDP1 no CPT 2%, HT1080 IDH1KD tx -6%, 12-LOX inh 35µM*, HT1080-NT tox -4% and IL-1B inflam inh -8.

Screening results deposited in PubChem BioAssay by National Center for Advancing Translational Sciences (NCATS).
